Measurements published in the supplement of paper PMC10849652.
Of roughly 7,900 targets only a part is listed; those with a hit were picked by preference. About 0.6% of all pairs of compound and target were hits. A number with no mark means an inactive call.

Legend:
Experiment in all cases: log2 fold change, soluble protein after heating vs DMSO (PISA); higher = thermal stabilisation; K562 cells, 10 uM, 30 min; active = over 0.2 and 3.5 SD of the protein, either way, in both replicates (recomputed)
bafetinib = compound: Cc1ccc(NC(=O)c2ccc(CN3CC[C@H](N(C)C)C3)c(C(F)(F)F)c2)cc1Nc1nccc(-c2cncnc2)n1 [bafetinib]
Procedure, shortened: (§1)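 K562 cells at 2×10^6 cells/mL were exposed to 10 μM compound for 30 min, then aliquots were heated for 3 min across 48°C-58°C, pooled, and extracted in PBS containing 0.5% NP-40 at 4°C. The supernatant after 21,000xg for 90 min was taken as soluble protein and measured by TMTpro 16plex LC-MS/MS with channel sums equalised. Thermal stability is reported relative to control samples, with values from duplicates. Fold changes are given on a log2 scale.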

[1] = compound: Cc1cccc(CC(=O)N2CCc3c2ccc(-c2cn(C)c4ncnc(N)c24)c3F)n1
Procedure, shortened: as §1

nilotinib = compound: Cc1cn(-c2cc(NC(=O)c3ccc(C)c(Nc4nccc(-c5cccnc5)n4)c3)cc(C(F)(F)F)c2)cn1 [nilotinib]
Procedure, shortened: as §1

[2] = compound: Cc1nc(Nc2n[nH]c3c2CN(C(=O)N[C@H](CN(C)C)c2ccccc2)C3(C)C)c2sccc2n1
Procedure, shortened: as §1

dasatinib = compound: Cc1nc(Nc2ncc(C(=O)Nc3c(C)cccc3Cl)s2)cc(N2CCN(CCO)CC2)n1 [dasatinib]
Procedure, shortened: as §1

[3] = compound: Cc1ncc(-c2ccnc(Nc3ccc(S(C)(=O)=O)cc3)n2)n1C(C)C
Procedure, shortened: as §1

[4] = compound: Cn1cc(-c2ccc3c(c2)CCN3C(=O)Cc2cccc(C(F)(F)F)c2)c2c(N)ncnc21
Procedure, shortened: as §1

[5] = compound: Cn1cc(-c2ccc3nnc(C(F)(F)c4ccc5ncccc5c4)n3n2)cn1
Procedure, shortened: as §1

tipifarnib = compound: Cn1cncc1[C@@](N)(c1ccc(Cl)cc1)c1ccc2c(c1)c(-c1cccc(Cl)c1)cc(=O)n2C [tipifarnib]
Procedure, shortened: as §1

mubritinib = compound: FC(F)(F)c1ccc(/C=C/c2nc(COc3ccc(CCCCn4ccnn4)cc3)co2)cc1 [mubritinib]
Procedure, shortened: as §1

Sequence of UniProt Q96BZ9 (Q96BZ9 whole entry, looked up): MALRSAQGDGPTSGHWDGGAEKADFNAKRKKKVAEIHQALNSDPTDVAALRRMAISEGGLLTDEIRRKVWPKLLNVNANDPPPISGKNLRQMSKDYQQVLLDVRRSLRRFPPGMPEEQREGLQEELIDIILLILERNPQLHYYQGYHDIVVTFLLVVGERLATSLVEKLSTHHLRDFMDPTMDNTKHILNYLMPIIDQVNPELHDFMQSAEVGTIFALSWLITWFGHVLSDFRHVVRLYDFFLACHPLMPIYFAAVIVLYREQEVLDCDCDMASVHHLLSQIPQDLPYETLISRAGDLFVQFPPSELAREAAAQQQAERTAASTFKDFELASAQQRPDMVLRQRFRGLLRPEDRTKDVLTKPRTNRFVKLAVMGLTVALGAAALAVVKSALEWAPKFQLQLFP
Sequence of UniProt Q9UBP0 (Q9UBP0 whole entry, looked up): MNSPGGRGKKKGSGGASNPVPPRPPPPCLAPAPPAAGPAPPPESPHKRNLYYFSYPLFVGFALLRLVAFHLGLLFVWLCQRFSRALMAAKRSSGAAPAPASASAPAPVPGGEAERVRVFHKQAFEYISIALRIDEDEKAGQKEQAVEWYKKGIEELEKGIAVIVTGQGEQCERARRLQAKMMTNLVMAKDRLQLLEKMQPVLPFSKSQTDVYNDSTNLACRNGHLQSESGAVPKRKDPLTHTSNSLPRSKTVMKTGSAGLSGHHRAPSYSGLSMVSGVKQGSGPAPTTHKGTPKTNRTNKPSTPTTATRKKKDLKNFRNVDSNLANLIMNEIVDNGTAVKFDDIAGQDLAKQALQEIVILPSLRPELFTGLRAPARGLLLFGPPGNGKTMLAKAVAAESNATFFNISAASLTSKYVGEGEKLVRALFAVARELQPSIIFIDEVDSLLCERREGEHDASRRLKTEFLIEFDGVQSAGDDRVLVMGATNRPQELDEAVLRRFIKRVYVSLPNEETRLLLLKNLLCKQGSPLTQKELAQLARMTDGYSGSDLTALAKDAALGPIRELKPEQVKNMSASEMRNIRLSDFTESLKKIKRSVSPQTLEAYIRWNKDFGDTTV
Sequence of UniProt Q8IWA5 (Q8IWA5 whole entry, looked up): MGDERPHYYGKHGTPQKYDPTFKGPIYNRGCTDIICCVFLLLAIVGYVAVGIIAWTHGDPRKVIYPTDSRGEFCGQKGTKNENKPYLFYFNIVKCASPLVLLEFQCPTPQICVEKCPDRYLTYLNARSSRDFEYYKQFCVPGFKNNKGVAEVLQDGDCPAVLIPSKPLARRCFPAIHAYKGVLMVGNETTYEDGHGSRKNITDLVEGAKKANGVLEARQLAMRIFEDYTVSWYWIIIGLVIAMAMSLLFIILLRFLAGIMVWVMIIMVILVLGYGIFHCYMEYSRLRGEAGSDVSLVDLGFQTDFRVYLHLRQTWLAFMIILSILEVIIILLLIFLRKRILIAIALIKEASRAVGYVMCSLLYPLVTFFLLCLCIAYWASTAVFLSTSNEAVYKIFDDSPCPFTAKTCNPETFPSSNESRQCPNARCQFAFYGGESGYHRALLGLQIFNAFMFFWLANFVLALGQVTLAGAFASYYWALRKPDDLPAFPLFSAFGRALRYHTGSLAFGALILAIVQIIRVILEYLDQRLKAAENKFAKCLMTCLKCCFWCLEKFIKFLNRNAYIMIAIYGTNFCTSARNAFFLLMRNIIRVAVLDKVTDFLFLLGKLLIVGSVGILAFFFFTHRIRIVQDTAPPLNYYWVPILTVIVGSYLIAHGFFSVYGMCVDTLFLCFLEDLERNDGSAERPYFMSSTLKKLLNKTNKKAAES
Sequence of UniProt Q9Y5M8 (Q9Y5M8 whole entry, looked up): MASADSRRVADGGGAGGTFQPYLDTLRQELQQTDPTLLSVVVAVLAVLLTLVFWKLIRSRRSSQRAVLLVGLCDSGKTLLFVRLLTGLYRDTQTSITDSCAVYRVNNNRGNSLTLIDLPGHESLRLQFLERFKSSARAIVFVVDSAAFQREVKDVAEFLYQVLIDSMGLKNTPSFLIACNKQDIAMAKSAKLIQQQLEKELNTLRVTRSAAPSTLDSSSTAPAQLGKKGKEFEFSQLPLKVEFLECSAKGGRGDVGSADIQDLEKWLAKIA
Sequence of UniProt Q13573 (Q13573 whole entry, looked up): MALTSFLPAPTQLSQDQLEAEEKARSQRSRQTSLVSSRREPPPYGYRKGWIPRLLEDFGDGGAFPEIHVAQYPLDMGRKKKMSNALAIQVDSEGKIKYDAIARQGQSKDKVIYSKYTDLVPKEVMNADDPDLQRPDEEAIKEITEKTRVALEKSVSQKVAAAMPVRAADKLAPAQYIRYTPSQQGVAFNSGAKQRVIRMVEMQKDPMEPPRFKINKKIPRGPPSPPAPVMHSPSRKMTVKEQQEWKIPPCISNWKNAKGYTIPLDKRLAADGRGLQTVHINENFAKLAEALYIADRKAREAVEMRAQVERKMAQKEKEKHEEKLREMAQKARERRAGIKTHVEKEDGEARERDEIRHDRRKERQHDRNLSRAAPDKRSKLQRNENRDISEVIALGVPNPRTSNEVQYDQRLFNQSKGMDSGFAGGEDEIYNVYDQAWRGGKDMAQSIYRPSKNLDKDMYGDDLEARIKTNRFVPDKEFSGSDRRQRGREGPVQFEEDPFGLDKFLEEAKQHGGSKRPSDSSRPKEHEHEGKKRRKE
Sequence of UniProt P30626 (P30626 whole entry, looked up): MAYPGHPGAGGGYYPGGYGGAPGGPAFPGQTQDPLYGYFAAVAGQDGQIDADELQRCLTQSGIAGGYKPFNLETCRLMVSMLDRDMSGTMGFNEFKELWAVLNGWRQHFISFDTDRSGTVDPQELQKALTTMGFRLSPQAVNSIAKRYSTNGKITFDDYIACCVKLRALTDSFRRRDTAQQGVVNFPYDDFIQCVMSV
Sequence of UniProt Q9NQZ5 (Q9NQZ5 whole entry, looked up): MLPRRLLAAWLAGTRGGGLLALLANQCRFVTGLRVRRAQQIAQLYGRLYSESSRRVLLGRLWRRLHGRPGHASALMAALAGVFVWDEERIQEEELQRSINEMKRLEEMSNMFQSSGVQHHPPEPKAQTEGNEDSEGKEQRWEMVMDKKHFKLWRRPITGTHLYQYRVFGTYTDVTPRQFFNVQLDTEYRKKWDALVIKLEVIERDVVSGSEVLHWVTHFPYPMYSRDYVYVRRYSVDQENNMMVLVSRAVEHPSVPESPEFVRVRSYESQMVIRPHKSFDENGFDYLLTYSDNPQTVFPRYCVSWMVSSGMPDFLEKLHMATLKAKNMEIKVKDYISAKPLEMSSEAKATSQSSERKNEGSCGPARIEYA
Sequence of UniProt P12931 (P12931 whole entry, looked up): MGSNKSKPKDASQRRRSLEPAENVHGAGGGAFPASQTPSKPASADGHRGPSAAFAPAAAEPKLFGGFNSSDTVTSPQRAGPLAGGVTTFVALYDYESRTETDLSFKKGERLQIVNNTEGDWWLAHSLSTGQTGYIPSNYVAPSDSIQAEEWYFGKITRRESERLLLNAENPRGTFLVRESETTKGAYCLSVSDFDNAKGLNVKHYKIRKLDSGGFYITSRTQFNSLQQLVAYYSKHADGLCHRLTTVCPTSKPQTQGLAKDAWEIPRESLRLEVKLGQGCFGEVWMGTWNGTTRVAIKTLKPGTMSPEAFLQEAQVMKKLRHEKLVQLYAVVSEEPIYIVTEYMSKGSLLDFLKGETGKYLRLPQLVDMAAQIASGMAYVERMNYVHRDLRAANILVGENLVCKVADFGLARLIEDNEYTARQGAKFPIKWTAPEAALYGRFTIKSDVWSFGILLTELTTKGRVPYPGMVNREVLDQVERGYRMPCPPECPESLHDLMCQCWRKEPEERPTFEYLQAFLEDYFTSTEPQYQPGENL
Sequence of UniProt P56962 (P56962 whole entry, looked up): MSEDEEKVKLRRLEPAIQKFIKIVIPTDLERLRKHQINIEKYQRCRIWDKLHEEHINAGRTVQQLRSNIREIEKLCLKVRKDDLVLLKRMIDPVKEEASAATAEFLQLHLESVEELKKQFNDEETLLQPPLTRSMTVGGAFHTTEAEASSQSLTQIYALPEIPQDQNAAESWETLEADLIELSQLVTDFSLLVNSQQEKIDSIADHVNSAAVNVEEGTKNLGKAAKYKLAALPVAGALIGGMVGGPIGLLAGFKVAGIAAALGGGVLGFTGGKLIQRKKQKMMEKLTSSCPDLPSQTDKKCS
Sequence of UniProt Q13043 (Q13043 whole entry, looked up): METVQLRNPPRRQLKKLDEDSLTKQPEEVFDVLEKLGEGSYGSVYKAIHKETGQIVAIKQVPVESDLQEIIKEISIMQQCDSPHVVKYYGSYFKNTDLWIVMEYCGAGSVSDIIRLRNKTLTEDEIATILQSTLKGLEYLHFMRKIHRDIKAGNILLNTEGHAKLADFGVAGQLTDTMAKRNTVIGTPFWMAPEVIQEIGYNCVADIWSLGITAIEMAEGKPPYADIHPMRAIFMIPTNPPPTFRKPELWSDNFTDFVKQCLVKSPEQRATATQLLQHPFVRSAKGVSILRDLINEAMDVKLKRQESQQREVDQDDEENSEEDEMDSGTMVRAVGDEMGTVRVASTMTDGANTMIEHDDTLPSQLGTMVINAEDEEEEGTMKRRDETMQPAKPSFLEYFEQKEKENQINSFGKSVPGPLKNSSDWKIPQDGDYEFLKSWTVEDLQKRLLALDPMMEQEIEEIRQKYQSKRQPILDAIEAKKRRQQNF
Sequence of UniProt Q13247 (Q13247 whole entry, looked up): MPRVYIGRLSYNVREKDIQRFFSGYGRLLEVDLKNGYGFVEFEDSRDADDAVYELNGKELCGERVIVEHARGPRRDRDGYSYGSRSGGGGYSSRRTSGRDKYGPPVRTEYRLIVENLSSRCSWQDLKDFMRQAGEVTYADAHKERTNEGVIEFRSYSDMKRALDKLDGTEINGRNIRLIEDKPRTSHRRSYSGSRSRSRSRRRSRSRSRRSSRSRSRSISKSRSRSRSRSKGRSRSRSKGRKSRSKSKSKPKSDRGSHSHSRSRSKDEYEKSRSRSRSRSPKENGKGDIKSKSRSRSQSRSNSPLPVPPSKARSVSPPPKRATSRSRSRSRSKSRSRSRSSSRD
Sequence of UniProt Q9BYN0 (Q9BYN0 whole entry, looked up): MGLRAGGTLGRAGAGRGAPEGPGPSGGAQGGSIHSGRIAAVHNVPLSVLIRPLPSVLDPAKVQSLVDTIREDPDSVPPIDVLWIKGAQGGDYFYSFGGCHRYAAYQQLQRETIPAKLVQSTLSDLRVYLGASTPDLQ

| Target | log2 fold change (bafetinib) | log2 fold change [1] | log2 fold change (nilotinib) | log2 fold change [2] | log2 fold change (dasatinib) | log2 fold change [3] | log2 fold change [4] | log2 fold change [5] | log2 fold change (tipifarnib) | log2 fold change (mubritinib) |
| --- | --- | --- | --- | --- | --- | --- | --- | --- | --- | --- |
| SRI (UniProt P30626) | -0.001 | 0.062 | 0.017 | 0.001 | 0.04 | -0.036 | 0.113 | 0.328 | -0.072 | 0.01 |
| TIAL1 isoform 2 (UniProt Q01085) | -0.072 | -0.028 | -0.023 | 0.036 | -0.021 | 0.074 | 0.009 | -0.001 | 0.015 | 0.013 |
| SPINDOC (UniProt Q9BUA3) | -0.149 | -0.031 | 0.049 | -0.458 (active) | -0.105 | -0.127 | -0.085 | -0.044 | 0.046 | 0.04 |
| SPAST (UniProt Q9UBP0) | -0.015 | -0.057 | -0.05 | -0.054 | -0.246 (active) | 0.026 | 0.099 | -0.022 | -0.065 | 0.036 |
| SLC44A2 isoform 2 (UniProt Q8IWA5) | 0.058 | -0.053 | 0.13 | 0.008 | 0.064 | 0.068 | 0.084 | -0.076 |  | 0.045 |
| SMARCAD1 isoform 2 (UniProt Q9H4L7) | 0.067 | 0.014 | 0.049 | -0.056 | -0.131 | -0.049 | 0.088 | 0.034 | -0.144 | 0.241 |
| TK1 (UniProt K7ERV3) | -0.03 | 0.022 | -0.108 | -0.018 | 0.018 | -0.076 | 0.176 | 0.016 | 0.03 | 0.037 |
| STK38L (UniProt Q9Y2H1) | -0.02 | -0.065 | -0.032 | -0.238 | -0.012 | -0.03 | -0.122 | -0.582 |  | 0.081 |
| STK4 (UniProt Q13043) | -0.053 | -0.027 | -0.003 | 0.143 | -0.052 | -0.016 | 0.005 | 0 | 0.039 | -0.028 |
| SRPRB (UniProt Q9Y5M8) | 0.107 | 0.14 | 0.035 | 0.026 | -0.094 | 0.121 | 0.076 | 0.031 | -0.123 | 0.134 |
| THADA (UniProt Q6YHU6) | 0 | 0.027 | -0.068 | 0.045 | -0.15 | -0.028 | 0.098 | 0.055 | -0.1 | 0.123 |
| STIM1 (UniProt Q13586) | -0.143 | 0 | 0.002 | -0.01 | -0.006 | -0.025 | 0.028 | 0.01 | 0.012 | 0.016 |
| SRC isoform 2 (UniProt P12931) | -0.054 | -0.037 | -0.041 | -0.499 |  | -0.136 | 0.008 | -0.163 | 0.005 | 0.031 |
| STX17 (UniProt P56962) | -0.049 | -0.028 | 0.028 | -0.057 | -0.027 | -0.051 | 0.071 | 0.002 | -0.012 | 0.074 |
| TBC1D10B (UniProt Q4KMP7) | -0.01 | 0.022 | 0.013 | -0.09 | -0.064 | -0.149 | 0.07 | 0 | 0.039 | 0.013 |
| TBC1D20 isoform 3 (UniProt Q96BZ9) | -0.03 | -0.083 | 0.07 | -0.023 |  | 0.033 | 0.121 | 0.233 | -0.077 | 0.129 |
| TBC1D15 isoform 3 (UniProt Q8TC07) | -0.026 | 0.059 | -0.116 | -0.098 | -0.133 | -0.004 | -0.052 | 0.011 | -0.134 | 0.054 |
| TMBIM1 (UniProt Q969X1) | 0.068 | -0.07 | 0.168 | -0.044 | -0.01 | 0.149 | -0.06 | -0.105 | -0.318 | 0.025 |
| STARD7 (UniProt Q9NQZ5) | -0.043 | 0.109 | -0.057 | 0.081 | -0.035 | 0.094 | 0.021 | -0.007 | -0.026 | 0.032 |
| SLC25A4 (UniProt P12235) | -0.027 | -0.097 | -0.004 | -0.03 | 0.033 | -0.014 | 0.022 | -0.005 | 0.026 | -0.024 |
| SYNE1 (UniProt Q8NF91) | -0.051 | 0.008 | 0.021 | -0.281 | -0.074 | -0.074 | 0.079 | -0.098 |  | 0.182 |
| STK11IP (UniProt Q8N1F8) | -0.06 | 0.111 | -0.081 | 0.058 | -0.19 | 0.051 | -0.068 |  | 0.034 | -0.071 |
| STARD9 (UniProt Q9P2P6) | 0.012 | -0.029 | 0.016 | 0.157 | 0.091 | 0.002 | 0.076 | 0.047 | 0.07 | 0.129 |
| ST3GAL2 (UniProt Q16842) | 0.092 | -0.008 | 0.191 | -0.042 | 0.179 | 0.081 | -0.039 | -0.022 | 0.076 | -0.026 |
| SPIRE1 (UniProt Q08AE8) | -0.06 | -0.194 | 0.007 | 0.063 |  | -0.046 | -0.155 | -0.026 |  | 0.098 |
| STAT3 (UniProt P40763) | -0.015 | -0.003 | -0.097 | -0.216 | -0.141 | 0.026 | -0.027 | 0.013 | -0.172 | 0.024 |
| SRXN1 (UniProt Q9BYN0) | -0.011 | -0.157 | -0.017 | -0.088 |  | 0.093 | 0.134 | 0.056 | -0.149 | 0.127 |
| SNW1 (UniProt Q13573) | -0.049 | -0.071 | 0.004 | 0.067 | 0.027 | 0.088 | -0.055 | -0.043 | 0.026 | -0.006 |
| TATDN2 (UniProt Q93075) | 0.088 | -0.151 | 0.137 | -0.217 | -0.042 | -0.043 | -0.059 |  | 0.074 |  |
| SRSF6 (UniProt Q13247) | 0.578 | 0.192 | 0.155 | -0.813 (active) | 0.079 | 0.095 | -0.251 |  | 0.212 | -0.014 |
